From PubChem
The full list was thinned out, with hits kept by preference.
Shiga inhibitor = A qHTS for Small Molecule Inhibitors of Shiga Toxin; Vero cells, Shiga toxin protein synthesis inhibition reporter; inhibition, % at 38.7 µM; 290,000 tested, 9.2% active; in the data active = inhibition mostly above about 28%, no sharp cut-off; inactive = mostly below about 43%; also: 0% is about no effect
SARS PLP yeast = qHTS of Yeast-based Assay for SARS-CoV PLP; S. cerevisiae expressing SARS-CoV PLpro, growth rescue; Potency, µM (highest dose often 32.9 µM), inactives show top-dose activity, positive = growth rescue, usual class: activators; 330,000 tested, 0.19% active; AID 485353, 2010; calls by dose curve; also: potency is read from the fitted curve at half-maximal effect; 0% is about no effect; nearly all actives have a fitted effect of over 55% in size
CHX counter = Cycloheximide Counterscreen for Small Molecule Inhibitors of Shiga Toxin. cell reporter, cycloheximide protein synthesis inhibition counterscreen. max response, %. 300,000 tested, 12% active; in the data active = max response mostly above about 13%, no sharp cut-off; inactive = mostly below about 14%; also: read at 38.3 µM for the half of the compounds with a filed dose; 0% is about no effect
AmpC inh detg = qHTS Inhibitors of AmpC Beta-Lactamase (assay with detergent); Potency, µM (doses to about 114 µM), without a hit: at the highest dose activity change, negative = inhibition, usual class: inhibitors; P00811; AmpC hydrolysis of nitrocefin, absorbance 480 nm, 0.01% Triton; 370,000 tested, 0.041% active;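 also: potency is read from the fitted curve at half-maximal effect; 0% = no-compound wells and -100% = no-enzyme wells; nearly all actives have a fitted effect of over 25% in size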
Target sequence (P00811 whole entry, looked up): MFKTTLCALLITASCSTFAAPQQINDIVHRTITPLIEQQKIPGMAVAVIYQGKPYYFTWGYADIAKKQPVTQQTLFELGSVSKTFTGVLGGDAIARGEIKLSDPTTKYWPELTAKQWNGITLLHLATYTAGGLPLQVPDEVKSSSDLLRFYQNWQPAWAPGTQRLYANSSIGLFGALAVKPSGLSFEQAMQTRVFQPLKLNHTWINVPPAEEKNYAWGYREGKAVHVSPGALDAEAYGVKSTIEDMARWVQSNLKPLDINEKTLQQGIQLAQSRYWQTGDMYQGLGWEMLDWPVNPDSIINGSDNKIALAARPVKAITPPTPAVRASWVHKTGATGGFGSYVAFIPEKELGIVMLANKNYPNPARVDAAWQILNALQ
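20 mM phosphate pH 7.0 + 0.01% (detergent screen) or 0.0001% Triton X-100; 5.3 nM AmpC reagent; cpd preinc 15 min RT; nitrocefin (800 uM stock) to start; A480 q20 s × 4 min; Activity was normalised to no-enzyme and no-compound control wells.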
AMA1 RON2 block = qHTS for Inhibitors of AMA1-RON; Towards Development of Antimalarial Drug Lead: Primary Screen | Plasmodium falciparum AMA1 (3D7) - RON2 peptide interaction | AID 720542, 2013 | 360,000 tested, 0.2% active | Potency, µM (top dose mostly 58.2 µM), without a hit: top-dose activity change, negative = inhibition, most hits filed as inhibitors | AlphaScreen AMA1-biotinylated RON2 peptide binding;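 also: potency is read from the fitted curve at half-maximal effect; 0% = vehicle wells and -100% = peptide control; nearly all actives have a fitted effect of over 45% in size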
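AMA1 (3D7) with his tag at 25 nM final met compounds first, then biotinylated RON2 peptide at 25 nM; detection used donor plus acceptor beads, 10 µg/mL apiece, read by AlphaScreen after 30 min at room temperature.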
AmpC inh no detg = qHTS Inhibitors of AmpC Beta-Lactamase (assay without detergent); 330,000 tested, 0.52% active; AmpC nitrocefin hydrolysis, absorbance 480 nm, 0.0001% Triton; Potency, µM (top dose mostly 57.1 µM), inactives show at the top dose activity change, negative = inhibition, usual class: inhibitors; P00811;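 also: potency is read from the fitted curve at half-maximal effect; plate controls were no compound for no effect and no enzyme for full effect; nearly all actives have a fitted effect of over 20% in size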
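AmpC (5.3 nM in the dispensed reagent) in 20 mM phosphate pH 7.0 with 0.01% (detergent screen) or 0.0001% Triton X-100 was preincubated with compounds for 15 min at room temperature. Nitrocefin was then added from an 800 uM solution, and hydrolysis was followed at 480 nm.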
An asterisk follows results filed as active; u = inconclusive; x = not tested or not shown; + = active, no number; [ ] = remark or other dose. Unless noted, calls follow the shape of the dose curve; as a rule, active = well fitted curve in the direction sought with a large enough effect; inconclusive = small, poorly fitted or top-dose-only effect, or another doubt; inactive = no such curve, though single readings can be large; an effect the other way counts as inactive or inconclusive.

SMILES | Shiga inhibitor | SARS PLP yeast | CHX counter | AmpC inh detg | AMA1 RON2 block | AmpC inh no detg
CC(C)CNC(=O)C1(C)CCCN1C(=O)c1ccc2c(c1)CCO2 (centres undefined) | x | x | x | x | 0% | x
CCc1[nH]nc(C(=O)N2CCCC(Nc3ccc(C(C)C)cc3)C2)c1C (centres undefined) | -14 | u | -3 | 1% | -14% | -2%
CC(C)(C)C1(O)CC(C(F)(F)F)=NN1C(=O)CCCc1ccccc1 (centres undefined) | -8 | -1% | -2 | -7% | 21% | -4%
Cc1ccc(C(=O)NCCOc2ccc(Cl)cc2)cc1 | 51* | 1% | 32* | 6% | 0% | -23%
COC(=O)c1nc(N)sc1-c1ccc(OC)cc1 | 3 | -6% | -1 | 1% | 19% | -14%
CC(C)(C)c1ccc(-n2ncc3c2CCCC3NC(=O)CN2CCCCC2=O)cc1 (centres undefined) | 13 | 13% | 1 | -1% | 0% | 151%
COc1cccc(-c2c(C(=O)N/N=C/c3ccsc3)nnn2-c2nonc2N)c1 | -5 | -2% | 8 | -21% | 16% | -33%
Cc1ccccc1Nc1nc(N)nc(-c2oc3ccccc3c2C)n1 | 122* | -2% | 64* | 3% | -14% | 49%
COc1cccc(/C=N/Nc2ncccc2[N+](=O)[O-])c1OC | -15 | -2% | -4 | -1% | 30% | 0%
COCCNC(=O)c1c(NC(=O)c2ccco2)n(Cc2ccccc2)c2nc3ccccc3nc12 | -14 | -2% | -3 | 3% | 62% | -3%
CN(C)c1ccc(NC2=C(Cl)C(=O)c3ccccc3C2=O)cc1 | 69* | 0% | 51* | u | 7.9µM* | -14%
Cn1ncc2c(Nc3ccc(-c4ccccc4)cc3)ncnc21 | 76* | -13% | 41* | u | 2% | 71%
CC(=O)COc1ccc2cc(-c3ccccc3)c(=O)oc2c1 | 73* | -18% | 42* | u | -4% | -24%
COc1cc(/C=N/NC(=S)NC2CC3CCC2C3)ccc1O (centres undefined) | 36 | 2% | 34* | -1% | 60% | u
Cc1cccn2cc(COc3cccc([N+](=O)[O-])c3)nc12 | 61* | -1% | 22* | -3% | -7% | -35%
O=C(OCc1cc(=O)n2c(n1)sc1ccccc12)c1cccc(O)c1 | 49* | -20% | 23* | -2% | -10% | -38%
COc1ccccc1C(=O)NNC(=O)c1cccc(Cl)c1 | 46 | 2% | 28* | -3% | 55% | -2%
CN1CCN(C(=S)c2ccc(-c3cccc(Cl)c3Cl)o2)CC1 | + | -24% | 40* | u | 14µM* | 162%
COc1ccc(N2CCN(Cc3cc(=O)oc4ccc(Cl)cc34)CC2)cc1 | 2 | -2% | -1 | u | 4% | 30%
N#Cc1cccc(Cn2nnc(-c3ccccc3)n2)c1 | 21 | -3% | 13* | -7% | -7% | -5%
O=C(CCCn1c(=O)oc2ccccc21)N1CCc2ccccc2C1 | 38* | 2% | 27* | -3% | u | -14%
COc1ccc(CN(C)CC(O)COc2ccc(-c3ccccc3)cc2)cc1OC (centres undefined) | 2 | -18% | -3 | -3% | 2% | 124%
O=C1CC(C(=O)Nc2ccccc2)C2(CCCC2)O1 (centres undefined) | -3 | 0% | -3 | u | -11% | -8%
CCOc1ccccc1NC(=O)C(Sc1nnnn1C)c1ccccc1 (centres undefined) | -2 | -1% | 4 | 3% | -4% | -28%
O=C(COC(=O)c1cc2ccccc2oc1=O)Nc1ccc(F)cc1F | 118* | -2% | 52* | 2% | -11% | -36%
SMILES | Shiga inhibitor | SARS PLP yeast | CHX counter | AmpC inh detg | AMA1 RON2 block | AmpC inh no detg
COc1cc(NC(=O)CC(C)C)ccc1NC(=O)c1ccco1 | x | x | x | x | -1% | x
COc1cccc(C(=O)N/N=C/C(Br)=C/c2ccccc2)c1 | 114* | -89% | 52* | u | -10% | -53%
CC(C)c1onc(C(=O)Nc2ccc3c(c2)OCO3)c1[N+](=O)[O-] | 52* | -9% | 33* | 5% | 14% | -23%
CN(C)C(=O)c1ccc(NC(=O)COC(=O)CC23CC4CC(CC(Br)(C4)C2)C3)cc1 | x | 0% | x | -16% | -19% | 95%
Cn1c(O)c(C=Nc2ccc(Br)cc2)sc1=O | 80* | -1% | 45* | -14% | -5% | -14%
COc1ccc2nc(NC(=S)NC(=O)c3ccco3)sc2c1 | 127* | -2% | 34* | -7% | 53% | -32%
O=C(CCl)Nc1ncc(S(=O)(=O)c2ccc([N+](=O)[O-])cc2)s1 | x | 0% | x | x | 6% | -14%
COc1ccc(COC(=O)N/N=C/c2cccs2)cc1 | 49* | -4% | 25* | 2% | 7% | -25%
O=C(CCN1C(=O)c2ccccc2S1(=O)=O)NCc1ccc(F)cc1 | x | 4% | x | 2% | 2% | -60%
Cc1ccc(C(=O)NC(=S)Nc2cccnc2Cl)cc1 | 91* | -5% | 47* | 0% | 17% | -19%
Cn1sc(NC(=O)c2cccc(Cl)c2)nc1=O | 51* | -26% | 16 | -2% | 20% | -19%
O=C1CC(Sc2nnc(-c3ccccc3O)o2)C(=O)N1c1ccccc1 (centres undefined) | 51 | -23% | 2 | u | 26% | -37%
Cc1ccc(S(=O)(=O)NCCC(C)C)cc1[N+](=O)[O-] | -5 | -6% | -2 | -8% | 6% | -15%
CCOc1ccc2nc(N3CCCC(C(=O)N4CCN(CC)CC4)C3)sc2c1 (centres undefined) | 38 | 3% | 25* | 5% | u | 135%
Cc1ccc(C(=O)NC(=S)NNC(=O)c2ccccc2)cc1 | 7 | -12% | 9 | -6% | 136% | -27%
CCCc1cc(=O)[nH]c2nnc(SCC(=O)Nc3ccc(C(C)=O)cc3)n12 | x | 9% | x | 2% | -10% | -5%
CCOc1ccccc1NC(=O)c1c(C)cc(C)nc1SCC(=O)c1cccc(OC)c1 | x | x | x | -1% | x | x
C/C(=N\NC(=O)c1ccc(Cl)cc1)c1cccs1 | 57* | -8% | 19* | -9% | 27% | -41%
COc1cccc(C(=O)CSc2nnnn2C2CCCCC2)c1 | 59* | -55% | 28* | -3% | -11% | -9%
COc1ccccc1-c1ccc(=O)n(CC(=O)NCc2cccs2)n1 | 40* | 3% | 26 | -7% | -8% | -5%
